From PubChem BioAssay (NCATS)
Records with an inconclusive call do not appear. Where a call stands in place of a potency, no number is given. Values without a mark were called inactive. Active and inactive are the calls of the source. The call rests on the fitted dose curve; in most records, active means well fitted inhibition curve with a large enough effect; inconclusive means small, poorly fitted or top-dose-only effect; inactive means flat fitted curve, though single readings scatter.

Experiments:
Test in all cases: qHTS profiling for inhibitors of Plasmodium falciparum proliferation (AID 504749); further: nearly all actives have a fitted effect of over 60% in size
Settings in all cases: P. falciparum in erythrocytes, SYBR Green DNA, 72 h; series mostly up to 28.7 µM
[1] = system: 7G8
Summary of the method: (§1)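 P. falciparum-infected erythrocytes (0.3% parasitemia, 2.5% hematocrit final) were exposed to compounds for 72 h at 37 C in 5% CO2, then lysed with SYBR Green buffer overnight at room temperature; parasite DNA fluorescence was normalized to artemisinin and DMSO controls.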

[2] = system: AA1029
Summary of the method: as §1

[3] = system: AS120
Summary of the method: as §1

[4] = system: ATS189
Summary of the method: as §1

[5] = system: ATS95
Summary of the method: as §1

[6] = system: C2A
Summary of the method: as §1

[7] = system: CP185
Summary of the method: as §1

[8] = system: CP191
Summary of the method: as §1

[9] = system: CP192
Summary of the method: as §1

[10] = system: CP194
Summary of the method: as §1

[11] = system: CP201
Summary of the method: as §1

[12] = system: CP203
Summary of the method: as §1

[13] = system: CP211
Summary of the method: as §1

[14] = system: CP215
Summary of the method: as §1

[15] = system: CP217
Summary of the method: as §1

[16] = system: CP237
Summary of the method: as §1

[17] = system: CP238
Summary of the method: as §1

[18] = system: CP247
Summary of the method: as §1

[19] = system: CP250
Summary of the method: as §1

[20] = system: CP252
Summary of the method: as §1
Potency means the concentration at half of the fitted maximal effect.

Structure (SMILES) | Potency [1] | Potency [2] | Potency [3] | Potency [4] | Potency [5] | Potency [6] | Potency [7] | Potency [8] | Potency [9] | Potency [10] | Potency [11] | Potency [12] | Potency [13] | Potency [14] | Potency [15] | Potency [16] | Potency [17] | Potency [18] | Potency [19] | Potency [20]
c1ccc2c(c1)sc1ccccc12 | inactive | inactive | inactive | inactive | inactive | inactive | inactive | inactive | inactive | inactive | inactive | inactive | inactive | inactive | inactive | inactive | inactive | inactive | inactive | inactive
CC(C)=CC1C(C(=O)OCN2C(=O)C3=C(CCCC3)C2=O)C1(C)C (configuration not stated) | inactive | inactive | inactive | inactive | inactive | inactive | inactive | inactive | inactive | inactive | inactive | inactive | inactive | inactive | inactive | inactive | inactive | inactive | inactive | inactive
COP(=S)(OC)Oc1ccc(SC)c(C)c1 | inactive | inactive | inactive | inactive | inactive | inactive | inactive | inactive | inactive | inactive | inactive | inactive | inactive | inactive | inactive | inactive | inactive | inactive | inactive | inactive
CN1C(=O)CC(=O)N(c2ccccc2)c2cc(Cl)ccc21 | inactive | inactive | inactive | inactive | inactive | inactive | inactive | inactive | inactive | inactive | inactive | inactive | inactive | inactive | inactive | inactive | inactive | inactive | inactive | inactive
CCC1(c2ccccc2)C(=O)N(COC)C(=O)N(COC)C1=O | inactive | inactive | inactive | inactive | inactive | inactive | inactive | inactive | inactive | inactive | inactive | inactive | inactive | inactive | inactive | inactive | inactive | inactive | inactive | inactive
CC(C)c1cccc(C(C)C)c1O | inactive | inactive | inactive | inactive | inactive | inactive | inactive | inactive | inactive | inactive | inactive | – | – | inactive | inactive | inactive | inactive | inactive | inactive | inactive
CC(C)(C)NCC(O)c1cc(Cl)c(N)c(C(F)(F)F)c1 (configuration not stated) | 4.47 µM (active) | 7.94 µM (active) | 5.62 µM (active) | 7.08 µM (active) | – | 10 µM (active) | 10 µM (active) | 4.47 µM (active) | inactive | – | inactive | – | – | – | 11.2 µM (active) | 7.08 µM (active) | 8.91 µM (active) | 10 µM (active) | 10 µM (active) | 8.91 µM (active)
C=C(C)[C@H]1CN[C@H](C(=O)O)[C@H]1CC(=O)O | – | inactive | inactive | inactive | inactive | inactive | inactive | inactive | inactive | inactive | inactive | inactive | inactive | – | inactive | inactive | inactive | inactive | inactive | inactive
COc1ccc2c(c1)C13CCCC[C@@H]1C(C2)N(C)CC3 (some centres not stated) | 4.47 µM (active) | – | inactive | inactive | – | inactive | – | inactive | inactive | – | inactive | – | inactive | inactive | inactive | inactive | inactive | inactive | inactive | inactive
CCC1(CC)C(=O)C=CNC1=O | inactive | inactive | inactive | inactive | inactive | inactive | inactive | inactive | inactive | inactive | inactive | inactive | inactive | inactive | inactive | inactive | inactive | – | inactive | inactive
COC1CC(=C(c2cccs2)c2cccs2)C[N+](C)(C)C1 (configuration not stated) | 10 µM (active) | 12.6 µM (active) | 15.8 µM (active) | 8.91 µM (active) | – | – | 6.31 µM (active) | 5.01 µM (active) | – | – | – | 12 µM (active) | – | – | 6.31 µM (active) | 11.2 µM (active) | 6.31 µM (active) | 5.01 µM (active) | 10 µM (active) | 4.47 µM (active)
CNC(C)(C)Cc1ccccc1 | inactive | inactive | inactive | inactive | inactive | inactive | inactive | inactive | – | inactive | inactive | inactive | inactive | inactive | inactive | – | inactive | inactive | inactive | inactive
O=C(O)CCCc1ccc(N(CCCl)CCCl)cc1 | – | inactive | inactive | inactive | inactive | inactive | inactive | inactive | inactive | inactive | inactive | inactive | inactive | inactive | inactive | inactive | inactive | inactive | – | inactive
Nc1ccc([As](=O)(O)O)cc1 | – | inactive | inactive | inactive | inactive | inactive | inactive | inactive | inactive | inactive | inactive | inactive | inactive | inactive | inactive | inactive | inactive | inactive | inactive | inactive
NC(=O)CS(=O)C(c1ccccc1)c1ccccc1 (configuration not stated) | – | inactive | inactive | inactive | inactive | inactive | inactive | inactive | inactive | inactive | inactive | inactive | inactive | inactive | inactive | inactive | inactive | inactive | inactive | inactive
O=C(N/N=C/c1ccc([N+](=O)[O-])o1)c1cc([N+](=O)[O-])cc([N+](=O)[O-])c1O | inactive | 0.1 µM (active) | 0.141 µM (active) | 0.316 µM (active) | – | 0.0178 µM (active) | 0.0631 µM (active) | 0.178 µM (active) | – | – | – | – | – | – | 0.0028 µM (active) | – | 0.0708 µM (active) | 0.02 µM (active) | 0.1 µM (active) | –

Structure (SMILES) | Potency [1] | Potency [2] | Potency [3] | Potency [4] | Potency [5] | Potency [6] | Potency [7] | Potency [8] | Potency [9] | Potency [10] | Potency [11] | Potency [12] | Potency [13] | Potency [14] | Potency [15] | Potency [16] | Potency [17] | Potency [18] | Potency [19] | Potency [20]
Clc1cccc(SC2CCNCC2)n1 | – | inactive | inactive | inactive | inactive | inactive | inactive | inactive | inactive | inactive | inactive | inactive | inactive | inactive | inactive | inactive | inactive | inactive | inactive | inactive
CCCC(C)(COC(N)=O)COC(N)=O | inactive | inactive | inactive | inactive | inactive | inactive | inactive | inactive | inactive | inactive | inactive | inactive | inactive | – | inactive | inactive | inactive | inactive | inactive | inactive
CCC(C)(C)c1ccc(O)cc1 | inactive | inactive | inactive | inactive | – | inactive | inactive | inactive | inactive | inactive | inactive | inactive | inactive | inactive | inactive | inactive | inactive | inactive | inactive | inactive
CC(C)(C)NCC(O)c1ccccc1Cl (configuration not stated) | 11.2 µM (active) | – | – | – | – | inactive | – | inactive | inactive | – | inactive | – | inactive | – | – | 8.91 µM (active) | – | – | inactive | –
O=C1c2ccccc2C(=O)C1C(=O)C(c1ccccc1)c1ccccc1 | – | inactive | – | inactive | inactive | inactive | inactive | inactive | inactive | inactive | – | inactive | inactive | inactive | inactive | inactive | inactive | inactive | inactive | inactive
CCOP(=S)(OCC)Oc1ccc2c(C)c(Cl)c(=O)oc2c1 | – | – | – | – | – | inactive | – | – | inactive | – | – | – | – | – | – | – | – | inactive | – | –
C=CCN1C[C@H](C)N([C@H](c2ccc(C(=O)N(CC)CC)cc2)c2cccc(OC)c2)C[C@H]1C | 5.01 µM (active) | – | – | – | – | – | – | – | inactive | inactive | inactive | inactive | inactive | inactive | – | 12.6 µM (active) | inactive | – | – | –
C[C@](O)(CS(=O)(=O)c1ccc(F)cc1)C(=O)Nc1ccc(C#N)c(C(F)(F)F)c1 | – | inactive | inactive | inactive | inactive | inactive | inactive | inactive | inactive | inactive | inactive | – | inactive | inactive | inactive | inactive | inactive | inactive | inactive | inactive
CN1C(=O)COc2c(C(=O)NC3CN4CCC3CC4)cc(Cl)cc21 (configuration not stated) | – | inactive | inactive | inactive | inactive | inactive | inactive | inactive | inactive | inactive | inactive | inactive | inactive | inactive | inactive | inactive | inactive | inactive | inactive | inactive
COC(=O)C(c1ccccc1)C1CCCCN1 (configuration not stated) | – | inactive | inactive | inactive | inactive | inactive | inactive | inactive | inactive | – | inactive | inactive | inactive | inactive | inactive | 12.6 µM (active) | inactive | inactive | inactive | inactive
COc1ccc2c(c1OC)C(=O)O[C@H]2[C@@H]1c2cc3c(cc2CCN1C)OCO3 | – | – | – | – | – | – | – | – | inactive | inactive | inactive | inactive | inactive | inactive | – | – | – | – | – | –
O=C1Nc2ccc(Cl)cc2C(c2ccccc2Cl)=NC1O (configuration not stated) | inactive | inactive | inactive | inactive | – | inactive | inactive | inactive | inactive | inactive | inactive | inactive | inactive | – | inactive | inactive | inactive | inactive | inactive | inactive
O=C1c2ccccc2C(=O)c2ccccc21 | 5.01 µM (active) | inactive | inactive | – | inactive | inactive | inactive | – | inactive | inactive | inactive | inactive | inactive | inactive | inactive | inactive | inactive | inactive | inactive | inactive
O=C(Nc1ccc(Br)cc1)c1cc(Br)cc(Br)c1O | inactive | inactive | inactive | inactive | inactive | inactive | inactive | inactive | inactive | inactive | inactive | – | inactive | inactive | inactive | inactive | inactive | inactive | inactive | inactive
COc1c2c(cc3c1OCO3)CCN(C)C2 | inactive | inactive | inactive | inactive | inactive | inactive | inactive | inactive | inactive | inactive | inactive | inactive | – | inactive | inactive | inactive | inactive | inactive | inactive | inactive
